The text below walks through data of PubChem BioAssay (NCI).

Some test systems named below: HCT-15 colon; HT29 colon; SNB-75 CNS; SNB-19 CNS; U251 CNS; PC-3 prostate; SK-MEL-5 melanoma; LOX IMVI melanoma; SK-MEL-28 melanoma.
What all share (experiment): NCI-60 one-dose screen, 48 h (100 = growth as untreated, 0 = no growth, -100 = all killed)
Common to all, as to conditions: 10 µM unless noted

This is part of a sample that, as a whole, favours compounds with a hit. Of some 83,000 tested, about 20% had one in any assay.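 Plates (96-well) were seeded with cells, treated with compound at one concentration, and incubated for 48 hours before percent growth was determined.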 Values without a mark were called inactive. Calls of active or inactive are those of the source. How the source made its calls: active means growth percent below 10; inactive means the rest.

For the compound `C=C1C(=O)O[C@H]2[C@H]1CC/C(Cn1cc(-c3ccc(F)cc3)nn1)=C\CC[C@@]1(C)O[C@@H]21`, the growth is -78.8% (active) in the experiment on HCT-15 colon; -84.8% (active) with HT29 colon; 85.5% in the experiment with SNB-75 CNS; 66.8% with SNB-19 CNS; 20.7% with U251 CNS; 28.5% with PC-3 prostate. For the same compound, the growth with SK-MEL-5 melanoma was 36.3%; in the experiment on LOX IMVI melanoma it was -89.3% (active).
In the case of `COC(=O)[C@]12CC[C@@H](C)[C@H](C)[C@@H]1C1=CC[C@@H]3[C@@]4(C)C[C@@H](OC(C)=O)[C@H](O)[C@@](C)(COC(C)=O)[C@@H]4[C@H](O)C[C@@]3(C)[C@]1(C)CC2`, the growth in the experiment on HCT-15 colon was -79.4% (active); in the experiment on HT29 colon, -84.1% (active); in the experiment with SNB-75 CNS it was -81.1% (active); in the experiment with SNB-19 CNS, -82.6% (active); in the experiment with U251 CNS, -94.2% (active); with PC-3 prostate, -95.1% (active). Moreover, the growth in the experiment on SK-MEL-5 melanoma is -99.9% (active); in the experiment on LOX IMVI melanoma, -100% (active); in the experiment with SK-MEL-28 melanoma, -88.3% (active).
On to `CCNCCCn1c2c(c3ccc([N+](=O)[O-])cc3c1=O)C(=O)c1cc(OC)cnc1-2`, for which the growth with HCT-15 colon was -12% (active); in the experiment on HT29 colon it was -11% (active); with SNB-75 CNS, -23.8% (active); with SNB-19 CNS it was 10.6%; with U251 CNS, -73.3% (active); in the experiment with PC-3 prostate, 1.89% (active). Besides, the growth with SK-MEL-5 melanoma is -97.3% (active); in the experiment on LOX IMVI melanoma, -91% (active); in the experiment with SK-MEL-28 melanoma it was -31.5% (active).
For `N#Cc1cnc2cc(OC[C@@H](O)CO)c(NC(=O)C3CCCC3)cc2c1Nc1ccc(OCc2cccc(F)c2)c(Cl)c1`, the growth is 29.4% in the experiment on HCT-15 colon; -11.3% (active) with HT29 colon; -0.333% (active) with SNB-75 CNS; 65.3% in the experiment with SNB-19 CNS; 61.9% in the experiment with U251 CNS; -58.9% (active) with PC-3 prostate. For the same compound, the growth in the experiment on SK-MEL-5 melanoma was 61.5%; in the experiment with LOX IMVI melanoma, -84.8% (active); with SK-MEL-28 melanoma, -85.2% (active).
In the case of `Cc1cccc(C)c1NC(=O)CSC(=S)N1CCN(CCOCCO)CC1`, the growth is 105% with HCT-15 colon; 93.6% in the experiment with HT29 colon; 96.7% in the experiment on SNB-75 CNS; 99% in the experiment on SNB-19 CNS; 104% with U251 CNS; 99.7% in the experiment on PC-3 prostate. For the same compound, the growth was 110% with SK-MEL-5 melanoma, 96% with LOX IMVI melanoma and 105% with SK-MEL-28 melanoma.
For the compound `C=C1C(=O)O[C@H]2[C@H]1CC/C(COC(=O)NCc1c[nH]c3ccccc13)=C\CC[C@@]1(C)O[C@@H]21`, the growth in the experiment with HCT-15 colon is 4.35% (active); with HT29 colon it was 8.59% (active); with SNB-75 CNS, 72.1%; in the experiment on SNB-19 CNS it was 69.4%; in the experiment with U251 CNS, 82.8%; in the experiment with PC-3 prostate it was 50.4%. The values for the growth with SK-MEL-5 melanoma, in the experiment on LOX IMVI melanoma and in the experiment on SK-MEL-28 melanoma were 45.2%, 16.4% and 33.9%, respectively.
As to `O=C1CCCC=CC[C@H]2C=C(Cl)C(=O)C2=CC[C@H](CCCCC(F)(F)F)OC(=O)CCCC=CC[C@H]2C=C(Cl)C(=O)C2=CC[C@H](CCCCC(F)(F)F)OC(=O)CCCC=CC[C@H]2C=C(Cl)C(=O)C2=CC[C@H](CCCCC(F)(F)F)O1`, the growth in the experiment with HCT-15 colon is 68.6% [6.25 µM]; in the experiment on HT29 colon, 42.2% [6.25 µM]; in the experiment on SNB-75 CNS, 95.9% [6.25 µM]; in the experiment with SNB-19 CNS it was 65.2% [6.25 µM]; in the experiment on U251 CNS, 36.4% [6.25 µM]; in the experiment with PC-3 prostate, 71.9% [6.25 µM]. Further, the results for the growth in the experiment on SK-MEL-5 melanoma, in the experiment with LOX IMVI melanoma and in the experiment with SK-MEL-28 melanoma were 59.4% [6.25 µM], 18.7% [6.25 µM] and 71.8% [6.25 µM], respectively.
As to `O=P(O)(c1ccccc1)c1ccccc1I`, the growth with HCT-15 colon was 111%; in the experiment on HT29 colon it was 80%; in the experiment with SNB-75 CNS, 84%; in the experiment on SNB-19 CNS, 103%; in the experiment with U251 CNS it was 89.3%; in the experiment on PC-3 prostate it was 82.1%. Further, the growth in the experiment with SK-MEL-5 melanoma was 96.8%; with LOX IMVI melanoma it was 93.8%; in the experiment on SK-MEL-28 melanoma, 108%.
For `Cn1cc(-c2csc(-c3cn(CCN)c4ccc(Br)cc34)n2)c2cccnc21`, the growth in the experiment with HCT-15 colon is 36.5%; in the experiment on HT29 colon, 47.2%; in the experiment with SNB-75 CNS, 73.4%; in the experiment on SNB-19 CNS, 74.1%; in the experiment with U251 CNS, 63.1%; in the experiment with PC-3 prostate it was 66.3%. In addition, the growth in the experiment with SK-MEL-5 melanoma was 86.8%; with LOX IMVI melanoma, 53.5%; in the experiment on SK-MEL-28 melanoma, 100%.
Turning to `COc1ccc(-c2cc(-c3c(C)oc4cc5occc5c(OC)c4c3=O)nc(N)c2C#N)cc1OC`, the growth is 55.6% with HCT-15 colon; 67% in the experiment with HT29 colon; 40.3% with SNB-75 CNS; 64.3% in the experiment on SNB-19 CNS; 48.9% in the experiment with U251 CNS; 62.6% in the experiment with PC-3 prostate. In addition, the growth with SK-MEL-5 melanoma is 52.7%; with LOX IMVI melanoma it was 50.2%.
As for `Cc1cc(N2CCN(C)CC2)nc(N(CCNc2ccnc3cc(Cl)ccc23)Cc2ccco2)n1`, the growth with HCT-15 colon is 18.1%; in the experiment on HT29 colon, 5.75% (active); with SNB-75 CNS, 66.3%; in the experiment with SNB-19 CNS, 36.8%; in the experiment with U251 CNS, 39.3%; in the experiment with PC-3 prostate, 34.8%. For the same compound, the growth with SK-MEL-5 melanoma was -82% (active); in the experiment on LOX IMVI melanoma it was -5.64% (active); in the experiment on SK-MEL-28 melanoma, -72.3% (active).
As for `COc1ccc(C2C(C#N)=C(N)Oc3c2sc2c(F)cccc32)cc1` (stereo not drawn), the growth in the experiment with HCT-15 colon is 24.4%; in the experiment on HT29 colon, 7.77% (active); with SNB-75 CNS it was 3.73% (active); in the experiment with SNB-19 CNS it was 22.8%; with U251 CNS, 24.2%; in the experiment on PC-3 prostate, 15.7%. Moreover, the growth was 22.5% in the experiment with SK-MEL-5 melanoma, 29.9% in the experiment with LOX IMVI melanoma and 60.5% in the experiment with SK-MEL-28 melanoma.
Consider `COc1cc(-c2cc3cc(O)ccc3oc2=O)cc(OC)c1OC`, for which the growth was 91.4% in the experiment on HCT-15 colon; 103% in the experiment with HT29 colon; 65.3% in the experiment on SNB-75 CNS; 95.5% in the experiment on SNB-19 CNS; 99.3% in the experiment with U251 CNS; 85.3% with PC-3 prostate. Also, the growth is 93.6% in the experiment on SK-MEL-5 melanoma and 103% in the experiment on LOX IMVI melanoma.
In the case of `Cc1ccc2oc(=O)cc(-c3sc(N4CCCCC4)nc3-c3ccccc3)c2c1`, the growth is 96.9% in the experiment with HCT-15 colon; 99.9% in the experiment with HT29 colon; 78.1% with SNB-75 CNS; 95.3% in the experiment on SNB-19 CNS; 101% with U251 CNS; 88.1% in the experiment on PC-3 prostate. Also, the growth with SK-MEL-5 melanoma is 91.3%; in the experiment on LOX IMVI melanoma it was 91.2%; with SK-MEL-28 melanoma, 103%.
